Holding throughout (assay): DAPPL (digital affinity profiling via proximity ligation, sequencing); 10 mM Tris-HCl pH 7.5, 50 mM NaCl, 1 mM DTT, 4% glycerol, room temperature, 30 min; GST-TFs on glutathione beads, 16-mer random dsDNA library, 0.1% formaldehyde crosslink after washing; high values mean tight binding
Common to all, as to details: protein: recombinant; tags: N-terminal GST; dsDNA, one strand shown

One test has as its target T1, ERF (Homo sapiens, UniProt P50548 1-548).
T1 sequence: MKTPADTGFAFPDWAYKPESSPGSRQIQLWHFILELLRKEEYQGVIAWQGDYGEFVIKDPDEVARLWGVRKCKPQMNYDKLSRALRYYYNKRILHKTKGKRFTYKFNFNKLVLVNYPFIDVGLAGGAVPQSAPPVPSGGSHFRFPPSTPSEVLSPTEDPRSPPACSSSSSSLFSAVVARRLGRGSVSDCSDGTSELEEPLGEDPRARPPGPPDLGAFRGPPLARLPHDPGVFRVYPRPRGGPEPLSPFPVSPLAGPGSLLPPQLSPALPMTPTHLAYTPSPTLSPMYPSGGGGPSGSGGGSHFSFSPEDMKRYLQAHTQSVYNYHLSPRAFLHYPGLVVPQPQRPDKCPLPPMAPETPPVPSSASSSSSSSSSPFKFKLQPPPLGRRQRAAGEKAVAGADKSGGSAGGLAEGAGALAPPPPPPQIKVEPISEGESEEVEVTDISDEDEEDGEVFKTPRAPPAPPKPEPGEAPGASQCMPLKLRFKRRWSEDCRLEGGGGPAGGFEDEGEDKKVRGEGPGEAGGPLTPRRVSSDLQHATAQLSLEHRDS
A digest of the protocol:
(§1)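 Human transcription factors carrying a GST fusion were produced in yeast, bound to glutathione beads, tagged with DNA barcodes and pooled together with a tag-only sample. Each pool was held with 200 nmole of a random double-stranded 16-mer DNA library in Tris/NaCl/DTT/glycerol buffer for 30 min at room temperature, then washed, crosslinked in 0.1% formaldehyde, proximity-ligated with BsaI/T4 ligase (1 h, 37 °C), PCR-amplified and sequenced on an Illumina NextSeq500. Binding signal is the read frequency of each hexamer for a given factor divided by its frequency in the tag-only sample.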

A further test concerns the target T2, ETV3L (Homo sapiens, UniProt Q6ZN32 1-361).
T2 sequence: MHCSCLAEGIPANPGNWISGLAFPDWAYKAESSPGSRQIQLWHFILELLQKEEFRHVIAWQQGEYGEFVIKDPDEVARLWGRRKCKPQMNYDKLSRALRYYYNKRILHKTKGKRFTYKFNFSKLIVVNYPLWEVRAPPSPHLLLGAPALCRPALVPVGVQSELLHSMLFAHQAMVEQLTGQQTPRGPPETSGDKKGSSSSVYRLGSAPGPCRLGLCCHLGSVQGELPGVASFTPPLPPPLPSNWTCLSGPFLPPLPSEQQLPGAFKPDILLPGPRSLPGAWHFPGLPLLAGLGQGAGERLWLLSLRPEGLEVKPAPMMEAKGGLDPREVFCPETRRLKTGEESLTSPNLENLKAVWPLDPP
A digest of the protocol:
as §1

Another test deals with T3, ETS2 (Homo sapiens, UniProt P15036 1-469).
T3 sequence: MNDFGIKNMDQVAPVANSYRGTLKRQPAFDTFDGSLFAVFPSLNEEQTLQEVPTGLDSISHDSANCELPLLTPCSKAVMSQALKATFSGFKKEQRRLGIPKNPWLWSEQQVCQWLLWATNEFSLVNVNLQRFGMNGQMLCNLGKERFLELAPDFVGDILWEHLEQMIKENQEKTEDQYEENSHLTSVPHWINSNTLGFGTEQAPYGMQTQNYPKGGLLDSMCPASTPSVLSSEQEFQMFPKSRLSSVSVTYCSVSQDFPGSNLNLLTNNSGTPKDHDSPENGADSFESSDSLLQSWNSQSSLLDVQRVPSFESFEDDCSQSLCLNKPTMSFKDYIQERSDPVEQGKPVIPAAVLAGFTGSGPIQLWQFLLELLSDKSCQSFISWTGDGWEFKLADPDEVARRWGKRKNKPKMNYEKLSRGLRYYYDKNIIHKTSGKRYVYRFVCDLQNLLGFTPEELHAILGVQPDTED
In a few lines:
as §1

Another test deals with T4, SPDEF (Homo sapiens, UniProt O95238 1-335).
T4 sequence: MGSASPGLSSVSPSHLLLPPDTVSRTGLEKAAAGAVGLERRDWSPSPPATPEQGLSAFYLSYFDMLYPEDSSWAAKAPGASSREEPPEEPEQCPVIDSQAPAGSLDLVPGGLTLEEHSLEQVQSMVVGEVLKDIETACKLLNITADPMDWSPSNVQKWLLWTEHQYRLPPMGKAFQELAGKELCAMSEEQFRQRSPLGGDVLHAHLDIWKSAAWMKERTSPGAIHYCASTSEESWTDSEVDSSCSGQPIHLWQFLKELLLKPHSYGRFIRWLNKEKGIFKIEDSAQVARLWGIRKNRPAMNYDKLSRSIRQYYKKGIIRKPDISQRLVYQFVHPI
In a few lines: as §1

A further test addresses T5, ETV7 (Homo sapiens, UniProt Q9Y603 1-341).
T5 sequence: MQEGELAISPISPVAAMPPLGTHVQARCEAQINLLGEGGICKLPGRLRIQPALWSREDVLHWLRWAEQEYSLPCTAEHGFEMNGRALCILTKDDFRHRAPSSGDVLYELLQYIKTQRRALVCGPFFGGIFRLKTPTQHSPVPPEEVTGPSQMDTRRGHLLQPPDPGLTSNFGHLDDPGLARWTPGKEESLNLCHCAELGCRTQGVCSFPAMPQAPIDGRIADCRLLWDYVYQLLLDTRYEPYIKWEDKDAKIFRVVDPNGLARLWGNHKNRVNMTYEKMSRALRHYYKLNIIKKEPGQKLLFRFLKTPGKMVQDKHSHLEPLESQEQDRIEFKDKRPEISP
In a few lines: as §1

A further test concerns the target T6, ELF5 (Homo sapiens, UniProt Q9UKW6-2 1-255).
T6 sequence: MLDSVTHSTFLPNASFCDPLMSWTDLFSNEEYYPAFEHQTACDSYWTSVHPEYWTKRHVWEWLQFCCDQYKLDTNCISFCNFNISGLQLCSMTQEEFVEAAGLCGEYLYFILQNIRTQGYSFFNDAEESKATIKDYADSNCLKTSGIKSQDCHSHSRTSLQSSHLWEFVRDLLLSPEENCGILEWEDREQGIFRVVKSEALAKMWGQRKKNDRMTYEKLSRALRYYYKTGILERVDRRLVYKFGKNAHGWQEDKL
A digest of the protocol:
as §1

Another test deals with T7, ETV3 (Homo sapiens, UniProt P41162-2 1-143).
T7 sequence: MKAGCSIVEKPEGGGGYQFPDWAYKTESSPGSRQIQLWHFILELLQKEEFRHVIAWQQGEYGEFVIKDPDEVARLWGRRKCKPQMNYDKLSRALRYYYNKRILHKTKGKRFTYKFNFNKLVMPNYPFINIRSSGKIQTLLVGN
In a few lines: as §1

Another test has as its target ETV6 (Homo sapiens, UniProt P41212 1-452). A digest of the protocol:
as §1

ETV6, sequence (P41212 whole entry): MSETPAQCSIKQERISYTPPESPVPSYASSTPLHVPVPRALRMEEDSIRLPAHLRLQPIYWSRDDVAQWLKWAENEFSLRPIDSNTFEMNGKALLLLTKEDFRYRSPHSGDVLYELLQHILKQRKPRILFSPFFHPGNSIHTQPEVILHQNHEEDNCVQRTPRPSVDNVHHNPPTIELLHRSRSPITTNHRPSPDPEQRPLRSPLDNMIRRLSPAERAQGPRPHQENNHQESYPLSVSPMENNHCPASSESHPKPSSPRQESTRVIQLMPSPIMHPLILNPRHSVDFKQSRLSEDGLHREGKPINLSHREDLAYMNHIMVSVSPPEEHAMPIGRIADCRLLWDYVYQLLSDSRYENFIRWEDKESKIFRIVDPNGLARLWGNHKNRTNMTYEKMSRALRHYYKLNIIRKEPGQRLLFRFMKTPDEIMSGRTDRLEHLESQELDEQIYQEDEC

CTACTT: the binding signal with ERF is 1.85 fold enrichment (6-mer frequency, TF over GST control); with ETV3L it was 1.84 fold enrichment (6-mer frequency, TF over GST control); with ETS2, 1.95 fold enrichment (6-mer frequency, TF over GST control); with SPDEF, 1.79 fold enrichment (6-mer frequency, TF over GST control); in the test with ETV7, 1.8 fold enrichment (6-mer frequency, TF over GST control); with ELF5, 2 fold enrichment (6-mer frequency, TF over GST control). The binding signal in the test with ETV3 is 1.76 fold enrichment (6-mer frequency, TF over GST control); with ETV6, 2.02 fold enrichment (6-mer frequency, TF over GST control).
As to AAACTA, the binding signal was 1.29 fold enrichment (6-mer frequency, TF over GST control) in the test with ERF; 1.27 fold enrichment (6-mer frequency, TF over GST control) with ETV3L; 1.35 fold enrichment (6-mer frequency, TF over GST control) in the test with ETS2; 1.29 fold enrichment (6-mer frequency, TF over GST control) with SPDEF; 1.31 fold enrichment (6-mer frequency, TF over GST control) with ETV7; 1.32 fold enrichment (6-mer frequency, TF over GST control) in the test with ELF5. In addition, the binding signal in the test with ETV3 is 1.24 fold enrichment (6-mer frequency, TF over GST control); in the test with ETV6, 1.25 fold enrichment (6-mer frequency, TF over GST control).
As to TTTTTG, the binding signal is 1.35 fold enrichment (6-mer frequency, TF over GST control) with ERF; 1.38 fold enrichment (6-mer frequency, TF over GST control) with ETV3L; 1.27 fold enrichment (6-mer frequency, TF over GST control) with ETS2; 1.28 fold enrichment (6-mer frequency, TF over GST control) in the test with SPDEF; 1.25 fold enrichment (6-mer frequency, TF over GST control) in the test with ETV7; 1.27 fold enrichment (6-mer frequency, TF over GST control) in the test with ELF5. Besides, the binding signal is 1.29 fold enrichment (6-mer frequency, TF over GST control) with ETV3 and 1.23 fold enrichment (6-mer frequency, TF over GST control) in the test with ETV6.
With AAACAC, the binding signal in the test with ERF is 1.34 fold enrichment (6-mer frequency, TF over GST control); with ETV3L, 1.37 fold enrichment (6-mer frequency, TF over GST control); with ETS2, 1.38 fold enrichment (6-mer frequency, TF over GST control); with SPDEF, 1.31 fold enrichment (6-mer frequency, TF over GST control); in the test with ETV7, 1.34 fold enrichment (6-mer frequency, TF over GST control); in the test with ELF5, 1.3 fold enrichment (6-mer frequency, TF over GST control). Besides, the binding signal with ETV3 was 1.33 fold enrichment (6-mer frequency, TF over GST control); with ETV6 it was 1.32 fold enrichment (6-mer frequency, TF over GST control).
With CGTAAT, the binding signal in the test with ERF was 1.24 fold enrichment (6-mer frequency, TF over GST control); with ETV3L it was 1.25 fold enrichment (6-mer frequency, TF over GST control); in the test with ETS2, 1.14 fold enrichment (6-mer frequency, TF over GST control); with SPDEF, 1.19 fold enrichment (6-mer frequency, TF over GST control); in the test with ETV7, 1.19 fold enrichment (6-mer frequency, TF over GST control); with ELF5 it was 1.2 fold enrichment (6-mer frequency, TF over GST control). Also, the binding signal with ETV3 is 1.19 fold enrichment (6-mer frequency, TF over GST control); with ETV6, 1.2 fold enrichment (6-mer frequency, TF over GST control).
For the sequence CCCCAA, the binding signal with ERF is 1.06 fold enrichment (6-mer frequency, TF over GST control); with ETV3L, 1.2 fold enrichment (6-mer frequency, TF over GST control); in the test with ETS2 it was 1.13 fold enrichment (6-mer frequency, TF over GST control); in the test with SPDEF, 1.11 fold enrichment (6-mer frequency, TF over GST control); with ETV7 it was 1.1 fold enrichment (6-mer frequency, TF over GST control); in the test with ELF5, 1.12 fold enrichment (6-mer frequency, TF over GST control). Besides, the binding signal with ETV3 was 1.15 fold enrichment (6-mer frequency, TF over GST control); with ETV6, 1.14 fold enrichment (6-mer frequency, TF over GST control).
In the case of ATTCAT, the binding signal with ERF is 1.14 fold enrichment (6-mer frequency, TF over GST control); with ETV3L it was 1.27 fold enrichment (6-mer frequency, TF over GST control); with ETS2 it was 1.13 fold enrichment (6-mer frequency, TF over GST control); with SPDEF, 1.07 fold enrichment (6-mer frequency, TF over GST control); with ETV7 it was 1.18 fold enrichment (6-mer frequency, TF over GST control); in the test with ELF5, 1.1 fold enrichment (6-mer frequency, TF over GST control). The binding signal in the test with ETV3 was 1.19 fold enrichment (6-mer frequency, TF over GST control); with ETV6, 1.11 fold enrichment (6-mer frequency, TF over GST control).
As for GTATTA, the binding signal is 1.24 fold enrichment (6-mer frequency, TF over GST control) with ERF; 1.04 fold enrichment (6-mer frequency, TF over GST control) in the test with ETV3L; 1.07 fold enrichment (6-mer frequency, TF over GST control) in the test with ETS2; 1.17 fold enrichment (6-mer frequency, TF over GST control) in the test with SPDEF; 1.05 fold enrichment (6-mer frequency, TF over GST control) in the test with ETV7; 1.02 fold enrichment (6-mer frequency, TF over GST control) with ELF5. Further, the binding signal with ETV3 was 1.14 fold enrichment (6-mer frequency, TF over GST control); with ETV6, 1.16 fold enrichment (6-mer frequency, TF over GST control).

The values are drawn from paper PMC7862700, “An all-to-all approach to the identification of sequence-specific readers for epigenetic DNA modifications on cytosine”.
